SMILES strings stand for the structures. The whole screen tested about 69,000 compounds, of which about 8,600 (12%) showed an effect of 50% or more. The sample holds strong results, similar compounds and a random draw of the others, so the mix is not that of the screen.

In the assay the test system is Plasmodium berghei. Briefly: Screen against P. berghei liver stage (PbLuc), transformed with Luciferase, at 10uM. It is filed as functional, HepG2. To be noted: tested at 10 uM.
As to `O=C(c1ccc(O)cc1)N1C[C@@H]2OCCN(c3ncccn3)[C@@H]2C1`, the INHIBITION amounted to -15.2%.
With `Cc1cnc(NC(C)Cc2cnccn2)nc1N(C)C` (stereo not given) the figure was 0.705%; with `CN(Cc1ccccn1)C(=O)c1nc(S(C)(=O)=O)n2ccccc12`, 36.85%.
The result for `CCc1c(C)nc2ccccc2c1N1CCC(NC(C)=O)CC1` reads 37.2%.
The result for `CC(C)c1cc(N2CC[C@H](F)C2)n2nccc2n1` reads 65.7%; that for `COc1cc(CNC(=O)Nc2nnc(C(C)C)s2)ccn1`, -69.3%.
As to `COC(=O)c1sccc1CN1CCN(C(=O)c2ccc(C)o2)CC1`, the INHIBITION is given as 30.9%.
With `CC1=Nc2c(c(=O)[nH]n2C(C)C)C(c2ccsc2)S1` (stereo not given) the figure was 30%; with `CCn1cc(NC(=O)C(C)n2ncc(Cl)c2C)c(C(=O)NCC(C)C)n1` (stereo not given), 11%.
The result for `Cn1cc(Br)cc(NC(=O)Cc2cccs2)c1=O` reads 53.3%; that for `Cc1c(C)n(CC(O)CN2CCOCC2)c2c(Cl)cccc12` (stereo not given), 56.5%; that for `O=C(c1ccno1)N1CCC2(CC1)C(=O)Nc1ccccc12`, -19.5%.
The result for `COCc1cc(N2CCN(c3ccc(Cl)cn3)CC2)n2nccc2n1` reads 54.5%; that for `C[C@@H]1CN(Cc2cc3ccccc3n2C)CC[C@@]1(O)C1CC1`, 8.7%; that for `O=C(C1CCC2(CCN(c3ncccn3)CC2)CO1)N1CCCC1` (stereo not given), -7.24%.
As for `CN(C)CCOCC1CN(Cc2ccncc2)Cc2nnn(C)c21` (stereo not given), the INHIBITION is listed as 3.58%.
With `Cc1ccccc1CN1CC[C@H](c2nnc(-c3cncn3C)o2)C1` the figure was 5.96%; with `CC(Cn1cccn1)NCc1nc(-c2cccnc2)no1` (stereo not given), 86.8%.
The result for `Cc1ccc(N2CCCN(C(=O)CCCn3ccnc3C)CC2)nn1` reads 7.18%.
With `COCCOCC(=O)Nc1nc2c(OC)cc(F)cc2s1` the figure was 7.65%; with `Cc1cc2ccccc2n1CC(=O)Nc1ccnn1CC1CCOC1` (stereo not given), 40.7%; with `OCC(O)CSCc1ccc(Cl)cc1Cl` (stereo not given), 53.9%.
Turning to `Cn1cc(CN2CC[C@]3(C[C@H](OCc4ccccn4)CO3)C2)cn1`, the INHIBITION was found to be 69.6%.
With `CCc1nc(CNCC2CCCN2c2cccnn2)cs1` (stereo not given), the INHIBITION is 5.8%.
With `CCOCC(=O)NCC1Cn2nnc(-c3cccc(F)c3)c2CO1` (stereo not given) the figure was 38.5%; with `CCc1nnsc1C(=O)N1CCN(CC(O)CC)CC1` (stereo not given), 17.8%.
The result for `CC(=O)c1cn(CCC(=O)NCCCC(=O)O)c2ccccc12` reads -10.2%; that for `Cc1occc1C(=O)N1CCC2(CC1)CN(c1ccccn1)CCO2`, 14.8%; that for `O=C(Nc1ccccc1F)c1nn(C2CCS(=O)(=O)C2)c2c1CCCC2` (stereo not given), 85.5%.
With `CCc1cc(O)nc(C2CCCN2C(=O)COC)n1` (stereo not given) the figure was 30.8%.
Turning to `COC(=O)c1cccc(C(=O)N2CCCC(n3cncn3)C2)c1` (stereo not given), the INHIBITION amounted to 15.5%.
The result for `CCn1c(C)nnc1CN(C)C1CCN(CCCSC)C1` (stereo not given) reads -69.3%; that for `CN1CC[C@H](c2nnc(-c3cncn3C)o2)C1`, 61.5%.
With `c1cc(CN2CC[C@H]3O[C@@H](COCC4CCOCC4)CC[C@H]32)ccn1` the figure was 52%; with `CN1C[C@H](O)[C@]2(CCN(Cc3ccc(OC(F)(F)F)cc3)C2)S1(=O)=O`, 26%; with `O=C(O)CCc1ccc(S(=O)(=O)Nc2cnn(CC3CC3)c2)cc1`, 5.51%.
`COC(=O)CC1CCCCN1CC(=O)Nc1cc(F)ccc1F` (stereo not given): the INHIBITION is given as 47.2%.
With `O=C(c1ccncc1F)N1CCc2ncnc(-c3ccncc3)c2CC1` the figure was -7.39%; with `CN(Cc1cccc(O)c1)C(=O)Nc1cccnc1N1CCCC1`, 33.3%; with `Cc1cncc(Oc2ccc(CN)cc2)n1`, 60.5%.
The result for `CCCOCC(=O)N1CCCN(Cc2csc(CC)n2)CC1` reads 1.75%; that for `Cc1ccc(C)c(CSc2nnc(C(N)C(C)C)o2)c1` (stereo not given), 21.8%.
With `O=c1c(NCc2ccncc2)c(NCC(O)CN2CCOCC2)c1=O` (stereo not given) the figure was 50.8%; with `O=S1(=O)CCN(Cc2cccnc2)[C@H]2CCN(c3ncccn3)CC[C@H]21`, 46.8%.
Take `Cn1nnc2c1C(COCc1cccnc1)CN(Cc1ccoc1)C2` (stereo not given): the INHIBITION is reported as 29.4%.
With `Cc1nc(C)n(CC2CN(Cc3noc(C4CC4)n3)CCO2)n1` (stereo not given) the figure was 16.8%.
With `Cc1ccc(C(CNC(=O)Nc2cn[nH]c2)N2CCOCC2)o1` (stereo not given) the figure was -45.6%; with `CC(C)NC(=O)C1CN(C(=O)Nc2ccccc2)CC12CCOCC2` (stereo not given), 17.6%; with `CNC(=O)c1cccnc1NCc1ccc(Cn2ccnc2)cc1`, 85.7%.
The result for `COc1ccc(CN2C[C@H](OCC3CCOCC3)[C@H]3COC[C@H]32)cc1` reads 41.8%; that for `Cn1cnnc1C1CCCN(C(=O)c2cc(C3CC3)on2)C1` (stereo not given), 5.15%.
Regarding `Cc1ccc(C(=O)N2C[C@@H]3CC[C@H]2CN(S(=O)(=O)N(C)C)C3)c(O)c1`, the INHIBITION is given as 24.7%.
With `N#Cc1ccc(N2CCC3(CCCN(c4ccccn4)C3)C2)nc1` (stereo not given) the figure was 12.1%; with `CC(=O)N1CCCN(C(C(=O)O)c2ccc(C)cc2C)CC1` (stereo not given), 41.3%; with `CCN(CC)C(=O)CN(C)Cc1nc2c(cnn2C)c(=O)[nH]1`, 37.2%.
The result for `COc1ccc(CN2CCCCC2c2n[nH]cc2-c2cc(C)no2)cc1` (stereo not given) reads 34.1%; that for `Cc1nc(C2CCCN(C(=O)CCCn3cccn3)C2)sc1C` (stereo not given), -23.9%; that for `Cc1cnc(C)c(N2CCCC(CO)(Cc3ccccc3C)C2)n1` (stereo not given), 68.4%.
With `Cc1cccc(N2CCN(C(=O)Cc3ccccc3O)C(C)C2)n1` (stereo not given), the INHIBITION was 6.83%.
Turning to `CC(NCCn1cccn1)c1cc(F)ccc1F` (stereo not given), the INHIBITION was found to be 53.8%.
The result for `Cc1nnc(CN(C)C2CCN(CCc3ccccn3)CC2)o1` reads 21.5%; that for `COc1c(C)cnc(CN2CCCC2Cn2nc(C)nc2C)c1C` (stereo not given), 27.6%; that for `Cc1cc(N2CCC(N(C)C(=O)c3sccc3C)CC2)nc(C)n1`, 68.6%.
In the case of `Cc1oc(-c2ccsc2)nc1CC(=O)NCC(=O)Nc1cn[nH]c1`, the INHIBITION amounted to 33%.
The result for `CCC1CN(CC(=O)Nc2cc(C)nn2C)CCO1` (stereo not given) reads 23.4%.
With `CCc1cc(CNC(=O)c2cc(NC(=O)C(C)C)ccc2Cl)[nH]n1` the figure was 21.2%.
With `NC(=O)Nc1ccc(C(=O)NCCn2cccc2)cc1` the figure was 57.1%; with `N#Cc1ccc(CNCC2(c3ccccc3)CCOCC2)cc1`, -32.8%; with `Cc1ccc(CN2CCN(C3CCC3)CC2CCO)o1` (stereo not given), 46.6%.
Take `Cc1cc(NC(=O)CN2CCOC(Cn3nc(C)cc3C)C2)n(C)n1` (stereo not given): the INHIBITION stood at 56%.
For `CCc1sc(-c2nnc(CNCCn3cc(C)cn3)o2)cc1C`, the INHIBITION amounted to 30.8%.
As for `COc1ccc(Nc2nc(N)c(C(C)=O)s2)cc1Cl`, the INHIBITION is 17.6%.
The result for `CCCS(=O)(=O)N1CCOC2(CCCN(c3ccccn3)C2)C1` (stereo not given) reads 11.4%; that for `Cc1nc2c(C)cccc2cc1C(=O)N1CCC2(CCN(C)CC2)C1`, -17.7%.
With `c1ccc(-c2nn3c(CN4CCOCC4)nnc3s2)nc1` the figure was 25.9%.
With `CCN(Cc1ccc(Cl)c(Cl)c1)C(=O)CCn1cncn1` the figure was 19.3%.
For the molecule `CS(=O)(=O)NC1CCN(C(=O)c2cnc(-c3cccnc3)nc2)CC1`, the INHIBITION is given as -32.8%.
With `CC(C)c1nc2n(n1)CC(NCc1cc3ccccc3o1)CC2` (stereo not given) the figure was 43.2%; with `CC(C)NC(=O)Nc1nc2c(s1)CN(C(=O)NCc1cccs1)CC2`, 46.4%; with `c1ccc(C[C@H]2CN(Cc3nccs3)CC[C@H]2OCC2CC2)cc1`, 50%.
Regarding `CC(C)c1cc(N2CCN(c3ccc(O)cc3)CC2)n2nccc2n1`, the INHIBITION was determined as 26.8%.
With `COc1cc(C)ccc1S(=O)(=O)N1CC[C@](C)(O)[C@H](C)C1` the figure was 25.5%; with `Cn1nc(C2CCCN(Cc3cccs3)C2)c2nccnc21` (stereo not given), -0.902%; with `CN(C)CCN1CCC2(CCCN(Cc3cccn3C)C2)C1=O` (stereo not given), 33.1%.
The result for `CCc1n[nH]c(C(=O)N2CCCC3(CN(C)C(=O)O3)C2)c1C` (stereo not given) reads 45.2%.
With `c1cnnc(N2CCCC2CNCc2cccs2)c1` (stereo not given) the figure was 19.5%.
`Nc1cnn(CC(=O)N2CCCCC2)c1`: the INHIBITION is reported as 34%.
`Cc1nn2cc(CCNC(=O)c3cc(C(C)C)no3)nc2s1`: the INHIBITION was -97.2%.
As to `O=S(=O)(Cc1ccc(F)c(Cl)c1)NCCOc1cccnc1`, the INHIBITION came to -11.4%.
The result for `NCC1CCC2(CCN(C(=O)c3ccccn3)CC2)CO1` (stereo not given) reads 38.5%; that for `CCN(Cc1ccccc1)C(=O)CN1CCCCC1Cn1cncn1` (stereo not given), 38.5%.
The result for `CNC(=O)CN1CCC(c2nn(C)c(=O)n2-c2ccccc2)CC1` reads 53.7%.
With `C=Cn1ncc(CN2C[C@@H]3CCCN3C[C@@H]2Cc2ccccc2)c1C` the figure was 50%.
Take `Cn1cc(NC(=O)N2CCCC2c2ccccn2)ccc1=O` (stereo not given): the INHIBITION was -80.7%.
The result for `Cc1nnc(NC(=O)CN2CCCC2c2noc(C(C)C)n2)s1` (stereo not given) reads -36.1%; that for `c1cc(-c2ccc3c(c2)CCC32CCN(c3nncs3)CC2)co1`, 24.9%.
Consider `Cc1nc(CN2CCCN(CC(=O)N(C)CCC#N)CC2)no1`, for which the INHIBITION was 36.5%.
The result for `O=C(c1ccccc1N1CCOCC1)N1CCCC(n2ccnc2)C1` (stereo not given) reads 22.1%; that for `Cn1cc(-c2cc(C(F)(F)F)n(CCCN)n2)cn1`, 21.9%; that for `O=C(c1n[nH]c2c1CN(C1CCOC1)CC2)N1CCCC1` (stereo not given), 12.4%.
With `CN(C)CCN(Cc1cccc(C(F)(F)F)c1)C(=O)c1cc[nH]n1` the figure was 22.4%.
For the molecule `COCC(=O)N1CCc2cccc(S(=O)(=O)N3CCN(C)CC3)c2C1`, the INHIBITION stood at 8.51%.
As to `CNC(=O)[C@@H]1[C@@H](c2ccccc2)CN2CCN(Cc3ccco3)C[C@H]12`, the INHIBITION came to 57%.
The result for `COCC1CN(Cc2ccsc2)Cc2cnn(C)c21` (stereo not given) reads -0.371%.
With `COc1ccncc1NCc1cscn1` the figure was 21.6%.
With `COc1ccc([C@@H]2CN(Cc3cccnc3N)C[C@H]2NC(C)=O)cc1` the figure was 23.9%.
For `O=C(CCc1ccsc1)NCC1CCN(Cc2cccs2)CC1`, the INHIBITION is given as 14.6%.
With `COc1cc2cc3c(nc2cc1OC)OCCN(CC1CC1)C3` the figure was -7.66%.
With `Cc1cc(NC(=O)c2ccc(Br)cc2F)n(C)n1` the figure was -77%; with `COc1ncccc1CN1CCC2(CC1)COCCN2C`, 70.4%.

The values are drawn from ChEMBL document CHEMBL4513216, “Probing the Open Global Health Chemical Diversity Library for Multistage-Active Starting Points for Next-Generation Antimalarials” (ACS Infect Dis, 2020).
